Bioassay records as filed in PubChem.
This is a sample that favours compounds with a hit; in the whole collection about 7.5% have one here.
FLuc modulator: counter-screen for miR-21 project: firefly luciferase inhibitors or activators; 360,000 compounds, 6.9% hits; P08659; AID 588342; Potency, µM (highest dose often 57.5 µM), inactives show at the highest dose activity change, negative = inhibition, hits mostly inhibitors; purified FLuc, Km substrates, luminescence inhibition;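 further: plate controls were vehicle for no effect and reference inhibitor for full effect; nearly all actives have a fitted effect of over 55% in size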
Target sequence (P08659 whole entry, looked up): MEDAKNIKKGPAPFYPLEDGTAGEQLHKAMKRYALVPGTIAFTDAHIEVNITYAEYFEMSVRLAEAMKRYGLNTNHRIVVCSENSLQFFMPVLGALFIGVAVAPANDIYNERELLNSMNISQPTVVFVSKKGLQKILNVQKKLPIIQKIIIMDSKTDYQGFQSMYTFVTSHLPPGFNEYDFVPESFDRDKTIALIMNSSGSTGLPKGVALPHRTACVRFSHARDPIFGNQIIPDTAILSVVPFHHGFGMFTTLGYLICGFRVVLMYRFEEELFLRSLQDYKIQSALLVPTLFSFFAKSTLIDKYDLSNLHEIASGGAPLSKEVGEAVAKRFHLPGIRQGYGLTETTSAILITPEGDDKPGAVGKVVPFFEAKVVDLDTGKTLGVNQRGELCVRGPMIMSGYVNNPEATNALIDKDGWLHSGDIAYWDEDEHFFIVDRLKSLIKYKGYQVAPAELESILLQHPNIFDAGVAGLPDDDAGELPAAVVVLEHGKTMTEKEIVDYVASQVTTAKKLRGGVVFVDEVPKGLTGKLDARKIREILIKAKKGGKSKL
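Biochemical qHTS of compounds, final roughly 60 µM downward over six points, against 10 nM purified firefly luciferase using Km concentrations of substrates (10 uM D-luciferin, 10 uM ATP) in Tris acetate pH 7.5 buffer; luminescence output.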
Rab9 promoter act: Rab9 promoter activation; 320,000 compounds, 2.8% hits; Huh7 Rab9 promoter-luciferase reporter, luminescence, 24 h; Potency, µM (titrated, usually from 9.22 µM), for inactives: at the highest dose activation, negative = inhibition, hits mostly activators; further: % of control where 0% means no effect; nearly all actives have a fitted effect of over 60% in size
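Huh7 reporter line, Rab9 promoter upstream of luciferase. Compound exposure 24 h at 37 °C in reduced-serum medium with 10% FBS. Read-out: luminescence.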
NPC1 prom act: NPC1 promoter activation | Potency, µM (doses to about 9.22 µM), for the others: at the top dose activation, usual class: activators | 320,000 compounds, 2.4% hits | Huh7 NPC1 promoter luciferase reporter, 24 h | AID 485313; further: % of control where 0% means no effect; nearly all actives have a fitted effect of over 60% in size
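Luciferase expression driven by the NPC1 promoter was measured in stably transfected Huh7 cells after a 24 h compound incubation, using a luciferase reagent and a luminescence read.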
ELG1 genotox: inducers of genotoxicity in HEK293T ELG1-luciferase cells; AID 504466; Potency, µM (top dose mostly 46 µM), inactives show top-dose activity change, positive = activation, most hits filed as activators; 330,000 compounds, 1.3% hits; HEK293T ELG1-luciferase reporter, luminescence, 16 h; further: % of control where 0% means no effect; nearly all actives have a fitted effect of over 60% in size
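16 hr compound incubation (37 °C, 5% CO2) of HEK293T cells carrying luciferase-tagged ELG1; luciferase then measured by ONE-Glo luminescence after 30 min at RT.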
SMN2 splice enh: SMN2 splice variant enhancement; HEK293 SMN2-luciferase splicing reporter, luminescence, 30-36 h; Potency, µM (highest dose often 46.1 µM), without a hit: at the top dose activity change, positive = activation, usual class: activators; 210,000 compounds, 2.8% hits; AID 1458; further: % of control where 0% means no effect; nearly all actives have a fitted effect of over 55% in size
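HEK293 cells carry an SMN2 minigene-luciferase reporter in which exon 7 inclusion puts luciferase in frame. Cells were seeded at 2000 cells/well, attached for 10-12 hours, then exposed to compounds for 30-36 hours at 37C before ONE-Glo luminescence.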
Luc counter: Kinase-Glo luciferase inhibition (counter-screen) | Kinase-Glo luciferase, ATP luminescence, 8 min | Q27757 | 200,000 compounds, 0.28% hits | AID 1379 | Potency, µM (titrated, usually from 38.3 µM), for the others: at the highest dose activity change, negative = inhibition, most hits filed as inhibitors; further: on the % scale 0 is the no-effect control and ±100 the full control effect; nearly all actives have a fitted effect of over 60% in size
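Substrate mix (final 50 mM imidazole pH 7.2, 50 mM KCl, 7 mM MgCl2, 10 uM ATP, 0.01% Tween 20, 0.05% BSA) plus pin-tool compound, then Kinase-Glo detection mix; 8 min ambient, luminescence read.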
* marks the source's active call; other numbers are inactive results; [ ] = remark or other dose. The call rests on the fitted dose curve; in most records, active means well fitted curve in the direction sought with a large enough effect; inconclusive means small, poorly fitted or top-dose-only effect, or another doubt; inactive means no such curve, though single readings can be large; an effect the other way counts as inactive or inconclusive. Potency means the concentration at half of the fitted maximal effect.

Results for Cc1ccccc1C(=O)Nc1cc2c(cc1N1CCCCC1)n(C)c(=O)n2C ?
FLuc modulator: -1%; SMN2 splice enh: -12%

How did O=C(CCCc1ccccn1)c1ccccc1 do in these assays?
SMN2 splice enh: 2.8µM*; Luc counter: -3%[7.66 µM]

Results for CC(C)c1ccc(OCC(=O)Nc2ccncc2)cc1 ?
FLuc modulator: 5.4µM*; Rab9 promoter act: 0%; NPC1 prom act: 4%; ELG1 genotox: 3%

How did Cc1ccc(C2CCN(C(=O)Nc3ccc(F)cc3)C2)cc1 (stereo not drawn) do in these assays?
FLuc modulator: 24µM*; Rab9 promoter act: inconclusive; NPC1 prom act: inconclusive; ELG1 genotox: inconclusive

How did Cc1cn2c(=O)cc(COc3cccc(NC(=O)c4ccccc4C)c3)nc2s1 do in these assays?
FLuc modulator: -9%; SMN2 splice enh: -4%

What do the screens show for `C=CCn1c(SCC(=O)c2cc(C)n(Cc3cccs3)c2C)nnc1-c1ccncc1`?
FLuc modulator: 19µM*; Rab9 promoter act: -1%; NPC1 prom act: 2%; ELG1 genotox: -6%; SMN2 splice enh: -14%; Luc counter: 0%

How did CCC(=O)N1CCc2cc(S(=O)(=O)NC(C(=O)NCCc3cccc(C)c3)C(C)C)ccc21 (stereo not drawn) do in these assays?
FLuc modulator: 1%; SMN2 splice enh: 1%

Results for Cc1c(C(=O)Nc2nccs2)oc2ccc(Br)cc12 ?
ELG1 genotox: 9.2µM*

What do the screens show for `N#Cc1cc2cc3c(cc2nc1N1CCCCC1)OCCO3`?
FLuc modulator: 4.3µM*; Rab9 promoter act: 6.3µM*; NPC1 prom act: inconclusive; ELG1 genotox: inconclusive; SMN2 splice enh: 13µM*; Luc counter: -1%

How did COc1ccc(CCNC(=O)c2cccc(-n3cnc4cccnc43)c2C)cc1OC do in these assays?
FLuc modulator: -6%

How did Cc1ccnc(Nc2nc(-c3c(C)nc4sccn34)cs2)c1 do in these assays?
FLuc modulator: 8.5µM*; Rab9 promoter act: -4%; NPC1 prom act: 11%; ELG1 genotox: -6%; SMN2 splice enh: -71%; Luc counter: 19%

How did O=C(COC(=O)/C=C/c1cccc(Br)c1)NC1CCCC1 do in these assays?
ELG1 genotox: 0%

How did CCN(CC)c1ccc(C=Nc2ccc(C)cc2C)c(O)c1 do in these assays?
FLuc modulator: 3.4µM*; Rab9 promoter act: inconclusive; NPC1 prom act: 28%; ELG1 genotox: 9%; Luc counter: 2%

Results for CC(=O)c1c(C)[nH]c(C(=O)COC(=O)CCSc2ccccc2)c1C ?
FLuc modulator: 4%; Rab9 promoter act: -1%; NPC1 prom act: -1%; ELG1 genotox: 0%; SMN2 splice enh: -13%; Luc counter: 3%

How did CC(C)(C)c1ccc(C(=O)NCCC(=O)N2CCCC2)cc1 do in these assays?
FLuc modulator: 9.5µM*; Rab9 promoter act: 4µM*; NPC1 prom act: 2.2µM*; ELG1 genotox: 21µM*

Results for CCn1c(SCC(=O)c2ccc(Cl)cc2)nnc1-c1cccs1 ?
FLuc modulator: 24µM*; Rab9 promoter act: 16%; NPC1 prom act: 0%; ELG1 genotox: 5%; SMN2 splice enh: -7%; Luc counter: -2%

What do the screens show for `COc1cc(OC)cc(C(=O)Nc2ccc(C(=O)Nc3ccccc3OC)cc2)c1`?
ELG1 genotox: -11%

How did CCC(C)C(NC(=O)c1ccccc1NC(=O)c1ccc(C)cc1)C(=O)O (stereo not drawn) do in these assays?
FLuc modulator: inconclusive; Rab9 promoter act: -6%; NPC1 prom act: 18%; ELG1 genotox: 10%

How did CSc1ncc(Cl)c(C(=O)Nc2c(C(=O)c3ccc(C)c(F)c3)oc3ccccc23)n1 do in these assays?
FLuc modulator: 4%; SMN2 splice enh: 7%

What do the screens show for `Cc1cc(CNC(=O)c2ccc3nc(Cc4ccccc4F)oc3c2)nn1C`?
FLuc modulator: 11µM*; Rab9 promoter act: 3.2µM*; NPC1 prom act: 2.8µM*; ELG1 genotox: inconclusive

What do the screens show for `N#C/C(=C\c1ccc(N2CCCCC2)o1)C(=O)Nc1cccc(Br)c1`?
FLuc modulator: 2.7µM*; Rab9 promoter act: 2µM*; NPC1 prom act: 2.5µM*; ELG1 genotox: inconclusive; SMN2 splice enh: -15%; Luc counter: -5%

What do the screens show for `COc1cccc(NC(=O)c2oc3ccccc3c2NC(=O)C(C)(C)C)c1`?
FLuc modulator: 0%; Rab9 promoter act: -3%; NPC1 prom act: 1%; ELG1 genotox: -7%; SMN2 splice enh: -16%; Luc counter: 3%

What do the screens show for `Cc1ccc2nc(NCCc3ccc(Cl)cc3)c3nncn3c2c1`?
FLuc modulator: 0%; Rab9 promoter act: -2%; NPC1 prom act: -2%; ELG1 genotox: 0%; SMN2 splice enh: inconclusive

Results for CCOC(=O)Cn1cnc2c(sc3nc(C)cc(C)c32)c1=O ?
FLuc modulator: 12µM*; Rab9 promoter act: inconclusive; NPC1 prom act: inconclusive; ELG1 genotox: inconclusive

What do the screens show for `Cc1ccc(-c2cc(C(=O)O)c3cc(Br)ccc3n2)o1`?
FLuc modulator: 11µM*; Rab9 promoter act: 4%; NPC1 prom act: 5%; ELG1 genotox: -4%; SMN2 splice enh: 19%; Luc counter: -2%

Results for O=C(CSc1nc2ccccc2o1)N/N=C/c1ccccc1 ?
FLuc modulator: -2%; Rab9 promoter act: 1%; NPC1 prom act: -2%; ELG1 genotox: 16%; SMN2 splice enh: -4%[1.84 µM]; Luc counter: -2%

Results for COc1ccc(-c2c(C)nc3c(-c4ccc(F)cc4)cnn3c2N)cc1 ?
FLuc modulator: 0.85µM*; Rab9 promoter act: 0.45µM*; NPC1 prom act: 0.5µM*; ELG1 genotox: inconclusive

What do the screens show for `CCOC(=O)c1cnc2c(N=Nc3cccc(Cl)c3)c(N)nn2c1N`?
FLuc modulator: inconclusive; Rab9 promoter act: 3%; NPC1 prom act: 0%; ELG1 genotox: 9%; SMN2 splice enh: -16%; Luc counter: -5%
